Results on 39 molecules are retold here after PubChem BioAssay.

Measured potencies and affinities stand elsewhere. The source made the active and inactive calls. Cut-off not given; nearly all actives show IC50 up to about 0.91 µM.

In this test the target is Calcium-dependent protein kinase 4 (Plasmodium falciparum (isolate 3D7)) (UniProt Q8IBS5). The experiment in a line: PfCDPK4 kinase inhibitors, biochemical, TCAMS library (AID 1159588). The settings on record: recombinant PfCDPK4, Kinase-Glo ATP depletion luminescence. (In general: Kinase-Glo measures the ATP left after a reaction by luminescence.)
Chain of Calcium-dependent protein kinase 4 (Plasmodium falciparum (isolate 3D7)) (Q8IBS5 whole entry, looked up): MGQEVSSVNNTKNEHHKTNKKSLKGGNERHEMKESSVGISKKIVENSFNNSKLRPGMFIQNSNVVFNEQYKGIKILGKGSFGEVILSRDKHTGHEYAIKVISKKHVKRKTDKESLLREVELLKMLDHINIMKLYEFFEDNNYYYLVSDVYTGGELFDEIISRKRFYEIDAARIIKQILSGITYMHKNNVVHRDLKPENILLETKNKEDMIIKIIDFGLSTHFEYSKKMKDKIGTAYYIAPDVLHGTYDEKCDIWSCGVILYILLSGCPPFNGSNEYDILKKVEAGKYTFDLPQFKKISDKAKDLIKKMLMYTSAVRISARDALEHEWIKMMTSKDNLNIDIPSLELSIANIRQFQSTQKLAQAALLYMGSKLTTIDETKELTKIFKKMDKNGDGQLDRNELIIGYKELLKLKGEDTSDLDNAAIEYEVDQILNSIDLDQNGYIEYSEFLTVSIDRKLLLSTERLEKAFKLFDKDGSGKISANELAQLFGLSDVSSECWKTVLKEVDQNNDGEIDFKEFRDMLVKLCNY
For the molecule `OCC1CCN(Cc2ccc(-c3ccc(-c4nc5ccc(F)cc5[nH]4)cc3)cc2)CC1`, the result was inactive.
The result for `COc1cc(NC(=O)Nc2ccc([N+](=O)[O-])cc2OC)c(OC)cc1Cl` reads “inactive”; that for `COc1cc(C)nc2ccc(NC(=O)Nc3ccc4nc(C)cc(OC)c4c3)cc12`, “inactive”.
The value for `CC(C)C[C@H](NC(=O)c1cccc(F)c1)C(=O)N[C@H](/C=N/NC(=O)c1ccccc1)CCc1ccccc1` was “inactive”; that for `Nc1ccn([C@@H]2O[C@H](COC(c3ccccc3)(c3ccccc3)c3ccccc3)[C@@H](O)[C@@H]2O)c(=O)n1` was “inactive”; that for `N#Cc1ccc2c(c1)CCN(CCC1CCC(NC(=O)c3cc4ccc(Cl)cc4[nH]3)CC1)C2` (centres undefined) was “inactive”.
The result for `Cc1cccc(-c2nc(Nc3ccncc3)c3ccc([N+](=O)[O-])cc3n2)n1` reads “inactive”; that for `CC(C)C[C@H](NC(=O)c1ccc(OCCN2CCOCC2)cc1)C(=O)N[C@H](/C=N/NC(=O)OC(C)(C)C)CCc1ccccc1`, “inactive”; that for `CC(C)CCNC(=O)C1Cc2c([nH]c3cc(Br)ccc23)C2(CCN(Cc3ccccc3)CC2)N1` (centres undefined), “inactive”.
With `O=C(/C=C/c1ccc(Cl)c(Cl)c1)N1CCN(C(=O)Nc2ccc(F)c(Cl)c2)CC1`, the outcome was inactive.
As for `COc1ccc(CCN2CC[C@H](Nc3nc(-c4ccc(F)c(F)c4)nc4ccccc34)C2)cc1S(N)(=O)=O`, the outcome was inactive.
The value for `O=[N+]([O-])c1cccc(NC(=S)N2CCCN(Cc3ccc(F)cc3F)CC2)c1` was “inactive”.
The result for `N#Cc1ccc(NC(=NC2CCCc3ccccc32)Nc2ccc(-c3ccccc3)cc2)c(O)c1` (centres undefined) reads “inactive”; that for `Fc1cccc(COc2ccc(-n3ccc4c(NCCCn5ccnc5)ncnc43)cc2Cl)n1`, “inactive”.
The value for `Cc1ccc(Nc2nccc(Nc3ccc4c(C)[nH]nc4c3)n2)cc1F` was “inactive”; that for `CCCC(CC)n1ccc2c3c(N)nc(N)nc3ccc21` (centres undefined) was “inactive”.
`COc1ccc2nccc([C@@H](O)CN3CCC(NC(=O)c4ccc(Cl)c([N+](=O)[O-])c4)CC3)c2c1`: the outcome was inactive.
On to `COc1ccc2nc(C)cc(Nc3ccc(Oc4ccc5ccccc5c4)c(Cl)c3)c2c1`, for which the outcome was inactive.
Consider `Cc1cc(F)ccc1Nc1nc(N(C)c2ccccc2)c2cc(OCCCN(C)C)ccc2n1`, for which the result was inactive.
For `O=[N+]([O-])c1cc2c(cc1C=NNc1nc(Nc3ccccc3)nc(Nc3ccccc3)n1)OCO2`, the result was inactive.
The result for `Cn1c(=O)c2nc(-c3ccc(Cl)cc3)nnc2n(CCCC#N)c1=O` reads “inactive”; that for `CCOC(=O)c1c(-c2ccccc2)[nH]c2c(sc3ccccc32)c1=O`, “inactive”.
`CCCC1N=C(N)N=C(N)N1c1cccc(C(F)(F)F)c1` (centres undefined): the outcome was inactive.
The result for `Cc1cccc(CNc2nc(C)cc(N[C@@H](Cc3ccccc3)C(=O)NCCOc3ccccc3)n2)c1` reads “inactive”.
The result for `Fc1ccc(Nc2ccnc3cc(-c4ccc(CNCCN5CCOCC5)o4)ccc23)c(Cl)c1` reads “inactive”.
Take `CCNc1cc(C(=O)N[C@@H](Cc2ccccc2)[C@H](O)CNC2CCC(C(C)(C)C)CC2)cc(N2CCCC2=O)c1` (some centres undefined): the outcome was inactive.
As for `Cc1ccc(-c2nnc(-c3ccc(C(=O)NC4CCN(Cc5ccc(C#N)cc5)CC4)cc3)o2)cc1Br`, the outcome was inactive.
For `O=C(Nc1cc(F)cc(F)c1)N1CCOC(CCN2CCC3(CCc4ccccc43)CC2)(c2ccc(Cl)c(Cl)c2)C1` (centres undefined), the result was inactive.
For `CCCC(CNCc1cccc(I)c1)CNc1cc(=O)c2ccccc2[nH]1` (centres undefined), the result was inactive.
As to `COc1ccc2nccc([C@@H](O)CN3CC[C@H](NCc4nc5c(cc4F)SCC(=O)N5)[C@H](F)C3)c2c1`, the outcome was inactive.
As to `Cc1ccc(F)c(C(=O)Nc2cccc(-c3nn4ccccc4c3-c3ccnc(Nc4cccc(F)c4)n3)c2)c1F`, the result was inactive.
On to `Cc1cc(C(=O)OCC(N)=O)c(C)n1-c1ccc(F)cc1`, for which the outcome was inactive.
The value for `Cc1cccc2[nH]c(-c3ccc(-c4cccc(CNCCN(C)C)c4)cc3)nc12` was “inactive”; that for `CNC(=O)c1ccccc1Nc1nc(Nc2cccnc2)ncc1C` was “inactive”; that for `CCCOc1ccc(C(F)(F)F)cc1NC(=O)c1nc2nc(C)cc(C)n2n1` was “inactive”.
`COc1ccc2ncc(F)c(CCN3C[C@H](CNCc4ccc5oc(=O)ccc5c4)[C@H](O)C3)c2n1`: the outcome was inactive.
The value for `CC(Oc1ccc(Cl)cc1)C(=O)Nc1cc(C(F)(F)F)ccc1-n1cncn1` (centres undefined) was “inactive”.
The result for `Cc1ncc(CN2CCC(C(=O)Nc3ccc(-c4nc5ccccc5o4)cc3)CC2)s1` reads “inactive”; that for `CC(C)(CNC(=O)[C@@H]1CCCN(CCOc2ccc(Cl)cc2)C1)c1nc(-c2ccc(Cl)c(O)c2)c(-c2ccncc2)[nH]1`, “inactive”.
